TDP1 inh: TDP1 (human) enzyme inhibition. recombinant TDP1, AlphaScreen DNA substrate cleavage. AID 485290. Potency, µM (top dose mostly 130 µM), for the others: at the highest dose activity change, negative = inhibition, most hits filed as inhibitors. Q9NUW8. 350,000 tested, 0.28% active; also: % is scaled to controls: 0 for no effect and ±100 for the full control effect; nearly all actives have a fitted effect of over 40% in size
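E. coli-derived human Tdp1, 1 nM final. Cpd preinc 15 min RT; substrate 15 nM final, 5 min RT; AS bead mix 10 ug/ml final, 10 min RT. Signal loss = tyrosine-FITC cleavage. No-enzyme wells = max signal.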
BAZ2B block: blocks human BAZ2B | 360,000 tested, 4.4% active | Potency, µM (top dose mostly 114 µM), without a hit: at the highest dose activity change, negative = inhibition, actives largely listed as inhibitors | AlphaScreen BAZ2B-H3K14Ac peptide displacement; also: % is scaled to controls: 0 for no effect and ±100 for the full control effect; nearly all actives have a fitted effect of over 60% in size
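Multi-concentration screen (max 110 uM) measuring displacement of acetylated histone H3 peptide from BAZ2B by AlphaScreen, using 50 nM protein, 50 nM peptide and 10 ug/mL streptavidin donor plus Ni-chelate acceptor beads.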
Sfp PPTase inh: Sfp phosphopantetheinyl transferase inhibition; 310,000 tested, 3.5% active; Q9F4F7; Potency, µM, inactives show largest response in the series, negative = inhibition, hits mostly inhibitors; Biochemical Sfp PPTase activity, qHTS; AID 1490;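 also: the enzyme is Sfp with the accession as filed and its product quenches rhodamine fluorescence; 0% = enzyme reaction without inhibitor and -100% = no enzyme wells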
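Compounds were incubated with enzyme (final 15 nM) for 15 min at room temperature before substrate addition started the reaction. Fluorescence at 525 nm excitation, 598 nm emission was recorded immediately and after 30 minutes.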
JMJD2A Tudor inh: inhibitors of human JMJD2A Tudor domain. O75164. AlphaScreen JMJD2A-Tudor / H3K4me3 peptide binding. Potency, µM (series often up to 114 µM), inactives show at the highest dose activity change, negative = inhibition, hits mostly inhibitors. 390,000 tested, 4.4% active; also: % is scaled to controls: 0 for no effect and ±100 for the full control effect; nearly all actives have a fitted effect of over 50% in size
HP1b chromo inh: blocks HP1-beta chromodomain binding to methylated histone tails; P83916; AlphaScreen HP1-beta / biotin-H3K9me3 peptide binding; Potency, µM (highest dose often 114 µM), for the others: at the top dose activity change, negative = inhibition, hits mostly inhibitors; 390,000 tested, 0.56% active; AID 540317; also: nearly all actives have a fitted effect of over 70% in size
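AlphaScreen: HP1-beta (50 nM) preformed 30 min with biotin-H3(1-18)K9me3 peptide (50 nM) in PBS pH 7.4, 0.01% Tween-20. Compound added for 30 min at RT, then streptavidin donor/nickel chelate acceptor beads (10 ug/mL) for 30 min.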
G9a block: inhibitors of human histone lysine methyltransferase G9a; G9a H3K9 monomethylation, AlphaScreen, 2 h; Q96KQ7; Potency, µM (titrated, usually from 102 µM), without a hit: at the highest dose activity, negative = inhibition, hits mostly inhibitors; 350,000 tested, 8.8% active; AID 504332; also: % is scaled to controls: 0 for no effect and ±100 for the full control effect; nearly all actives have a fitted effect of over 75% in size
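G9a (20 nM) was preincubated 15 min with compound, then reacted 2 h at room temperature with 500 nM biotin-H3K9 peptide and 20 µM SAM. Monomethyl-H3K9 detected by AlphaScreen using anti-H3K9me1 antibody.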
* = called active by the depositor; ? = inconclusive; nt = no result given; [ ] = remark or other dose. Most compounds without a hit are left out; they make up all but 12% or so of the library. Calls follow the shape of the dose curve; as a rule, active = well fitted curve in the direction sought with a large enough effect; inconclusive = small, poorly fitted or top-dose-only effect, or another doubt; inactive = no such curve, though single readings can be large; an effect the other way counts as inactive or inconclusive. Potency is read from the fitted curve at half-maximal effect.

SMILES | TDP1 inh | BAZ2B block | Sfp PPTase inh | JMJD2A Tudor inh | HP1b chromo inh | G9a block
CCOC(=O)c1sc2nc(-c3ccco3)c3c(c2c1N)CC(C)(C)OC3 | -2.1% | -10.9% | 8.91µM* | -23.6% | 20.0% | ?
CCOC(=O)c1ccc(NS(=O)C23CC4CC(CC(C4)C2)C3)cc1 (centres undefined) | 3.3% | -4.3% | 6.9% | -28.5% | 51.9% | 5.01µM*
Fc1ccc(NC(=S)N2CCn3cccc3C2c2cccnc2)cc1 (centres undefined) | 11.4% | ? | 4.2% | -10.5% | 15.0% | ?
CCC(=O)N1CCc2cc(Br)cc(S(=O)(=O)N3CCCC(C(=O)N(C)c4ccc(Br)cc4)C3)c21 (centres undefined) | 3.6% | 10.4% | nt | -27.6% | 22.1% | 7.2%[59 µM]
Cc1ccccc1-c1noc(-c2ccccc2C(=O)NCc2ccco2)n1 | 0.0% | -25.2% | 44.7µM* | -16.6% | ? | ?
CCc1nn2c(=O)cc(COc3ccc(/C=C4\C(=N)N5N=C(CC(C)C)SC5=NC4=O)cc3)nc2s1 | nt | ? | -4.4% | 44.7µM* | 8.9% | 15.0%[59 µM]
O=C(O)/C=C/C(=O)N1Cc2cc3ccccc3nc2C1 | 35.5µM* | -38.4% | 5.2% | -18.3% | 28.2% | ?
CC1CCCC/C1=N\NC(=S)NCCc1ccccc1 (centres undefined) | 3.8% | ? | 12.5% | ? | -3.0% | ?
COC(=O)c1cc2oc3ccccc3c2n1Cc1nc(-c2cccc(C)c2)oc1C | 6.8% | -12.9% | nt | -21.8% | 3.9% | -6.3%[59 µM]
C[C@H](CCCC(C)(C)O)[C@H]1CC[C@H]2[C@@H]3CC=C4C[C@@H](O)CC[C@]4(C)[C@H]3CC[C@]12C | nt | nt | 13.2% | nt | nt | 5.1%[12.7 µM]
CC(OC(=O)C1=Cc2ccccc2OC1)C(=O)NC1CCCC1 (centres undefined) | -2.8% | -3.6% | 17.9% | 4.3% | 0.6% | 17.4%[59 µM]
CCc1c(CN2CCN(c3ccc(F)cc3)CC2)csc1C | 5.1% | -26.6% | nt | -33.7% | 24.7% | ?
COCCCN=C1NN=C(c2cc(C)n(-c3ccccc3)c2C)CS1 | 0.0% | ? | -21.5% | -35.7% | -7.4% | 70.8µM*
Cc1cc(C)n(/N=C/c2cc([N+](=O)[O-])ccc2O)c(=O)c1 | 2.5% | 50.1µM* | 7.9% | ? | 17.2% | ?
Cc1noc(C)c1C(=O)Nc1c(F)cc(F)cc1Br | 0.0% | -4.1% | 1.6% | -14.4% | 24.7% | 13.9%[59 µM]
COc1ccc(Nc2nnc(SC(C)C(=O)NC3CC3)s2)cc1 (centres undefined) | 0.2% | nt | nt | -14.5% | 23.4% | nt
Cc1ccc(-c2c(C(=O)Nc3ccc(F)c(F)c3)oc(=O)c3ccccc23)cc1 | 1.2% | -14.0% | nt | -14.1% | 35.6% | -44.3%[59 µM]
Cc1ccc(S(=O)(=O)CCC(=O)Nc2nnc(-c3cccs3)o2)cc1 | nt | ? | nt | 11.2µM* | 36.1% | -29.2%
O=c1c2cc(N3CCOCC3)ccc2[nH]c(=S)n1Cc1ccccn1 | -11.4% | -35.3% | 20µM* | 28.2µM* | 40.3% | ?
COC(=O)c1c(=O)n(O)c2ccc(OC)cc2[n+]1[O-] | -6.2% | ? | ? | ? | 15.5% | 31.6µM*
Cc1cc(C(=O)CSc2nc3ccc(Cl)cc3[nH]2)c(C)n1C | 4.0% | -7.9% | -6.7% | ? | -2.4% | ?
CCOC(=O)c1nn(-c2ccc(C)c(C)c2)c(=O)c(C#N)c1C | nt | -38.1% | 8.8% | -26.6% | 28.9% | 44.7µM*
COc1ccc(S(=O)(=O)NCCN2CCOCC2)cc1Br | 1.9% | -7.3% | 0.0% | -2.4% | 24.1% | nt
CCOc1ccc(NC(=O)CSc2nc3c([nH]c4ccccc43)c(=O)n2-c2cc(C)cc(C)c2)cc1 | -6.6% | -0.8% | nt | 12.6% | 27.4%[57 µM] | 10.4%[59 µM]
COc1ccc(COc2cc(-c3cccc(OC)c3)nc3ccc(N)cc23)cc1 | 11.2% | ? | -11.2% | ? | 6.6% | 44.7µM*
Cc1cccc(N2CCN(C(=O)c3ccc4c(c3)OCCO4)CC2C)c1 (centres undefined) | 2.7% | nt | 3.6% | -9.3% | 13.8% | -27.5%
C#CCSc1nnc(-c2ccc(OC)cc2)o1 | -3.5% | 0.0% | -3.4% | 2.5% | -6.3% | 44.7µM*

Source: PubChem BioAssay (National Center for Advancing Translational Sciences (NCATS))
